Several values for one entry are separate records, joined by “and”; a condition that tells them apart may be missing. Identical values can stand only once. Hit rate of the full screen: of about 5,500 compounds, about 2,000 (36%) were called active. Not shown: some 18% with an inconclusive outcome. Rule as the data show it: active = normalized growth mostly below about 0.91 (no sharp cut-off); inconclusive = no clear call, values can overlap the other calls; inactive = mostly above about 0.92. This is one part of the list.
Assay: chemical genetic growth profiling, strain panel (AID 1159580);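 also: tested at 20 µM; growth read once vehicle control cultures reached saturation at 30 °C; 1 = growth at the plate median or of vehicle wells; lower values mean less growth of the strain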
Conditions: S. cerevisiae deletion strains, growth OD

Measured: normalized growth

Cc1onc(-c2c(Cl)cccc2Cl)c1C(=O)N[C@@H]1C(=O)N2[C@@H]1SC(C)(C)[C@@H]2C(=O)O
inactive: locus YAL013W, strain DEP1, active compounds read low 1.02 | locus YAL021C, strain ccr4, active compounds read low 0.969 | locus YAL026C, strain drs2, active compounds read low 1.02 | locus YAL030W, strain snc1, active compounds read low 0.994 | locus YBL061C, strain skt5, active compounds read low 0.991 | locus YBR009C, strain hhf1, active compounds read low 1 | locus YBR021W, strain FUR4, active compounds read low 1.03 | locus YBR023C, strain chs3, active compounds read low 0.986 | locus YBR171W, strain sec66, active compounds read low 0.993 | locus YBR229C, strain ROT2, active compounds read low 1.01 | locus YBR231C, strain swc5, active compounds read low 0.963 | locus YBR279W, strain paf1, active compounds read low 0.993 | locus YCL011C, strain gbp2, active compounds read low 1.01 | locus YCL016C, strain dcc1, active compounds read low 1.03 | locus YCL029C, strain bik1, active compounds read low 0.996 | locus YCL069W, strain vba3, active compounds read low 0.995 | locus YCR088W, strain abp1, active compounds read low 0.975 | locus YDL005C, strain med2, active compounds read low 0.995 | locus YDL035C, strain GPR1, active compounds read low 1.04 | locus YDL040C, strain nat1, active compounds read low 0.988 | locus YDL074C, strain BRE1, active compounds read low 1.01 | locus YDL101C, strain DUN1, active compounds read low 1.01 | locus YDL134C, strain PPH21, active compounds read low 1.05 | locus YDL185W, strain tfp1, active compounds read low 0.991 | locus YDL192W, strain arf1, active compounds read low 0.993 | locus YDR001C, strain nth1, active compounds read low 0.97 | locus YDR069C, strain doa4, active compounds read low 0.991 | locus YDR101C, strain arx1, active compounds read low 0.994 | locus YDR137W, strain rgp1, active compounds read low 0.991 | locus YDR150W, strain NUM1, active compounds read low 1.02 | locus YDR159W, strain sac3, active compounds read low 0.975 | locus YDR162C, strain NBP2, active compounds read low 1.02 | locus YDR195W, strain ref2 0.889 | locus YDR297W, strain sur2, active compounds read low 0.973 | locus YDR318W, strain mcm21, active compounds read low 0.995 | locus YDR334W, strain swr1, active compounds read low 0.948 | locus YDR335W, strain msn5, active compounds read low 0.967 | locus YDR388W, active compounds read low 1 | locus YDR392W, strain spt3, active compounds read low 1.12 | locus YDR502C, strain sam2, active compounds read low 0.996 | locus YEL003W, strain gim4, active compounds read low 0.973 | locus YEL037C, strain rad23, active compounds read low 0.995 | locus YEL061C, strain CIN8 (second series), active compounds read low 0.971 | locus YEL061C, strain CIN8, active compounds read low 1.01 | locus YER015W, strain faa2, active compounds read low 0.991 | locus YER016W, strain bim1, active compounds read low 0.997 | locus YER110C, active compounds read low 0.992 | locus YER111C, strain swi4, active compounds read low 0.998 | locus YER155C, strain BEM2 (second series), active compounds read low 0.973 | locus YER155C, strain BEM2, active compounds read low 1.01 | locus YER167W, strain BCK2, active compounds read low 1.02 | locus YFR010W, strain ubp6, active compounds read low 0.97 | locus YGL078C, strain dbp3, active compounds read low 1 | locus YGL086W, strain mad1, active compounds read low 1.01 | locus YGL167C, strain pmr1, active compounds read low 0.976 | locus YGL173C, strain kem1, active compounds read low 0.961 | locus YGL227W, strain vid30, active compounds read low 0.981 | locus YGL240W, strain doc1, active compounds read low 0.951 | locus YGL248W, strain PDE1, active compounds read low 1.01 | locus YGL253W, strain hxk2, active compounds read low 1.02 | locus YGR078C, strain PAC10, active compounds read low 1.01 | locus YGR135W, strain pre9, active compounds read low 0.976 | locus YGR229C, strain SMI1, active compounds read low 1.02 | locus YGR252W, strain gcn5, active compounds read low 0.946 | locus YHR013C, strain ard1, active compounds read low 1.02 | locus YHR027C, strain rpn1, active compounds read low 0.997 | locus YHR030C, strain SLT2, active compounds read low 1.01 and 1.06 | locus YHR079C, strain IRE1 (second series), active compounds read low 0.989 | locus YHR079C, strain IRE1, active compounds read low 1.02 | locus YHR094C, strain hxt1, active compounds read low 0.994 | locus YHR129C, strain ARP1, active compounds read low 1.02 | locus YHR142W, strain chs7, active compounds read low 1.02 | locus YHR200W, strain rpn10, active compounds read low 0.991 | locus YIL066C, strain RNR3, active compounds read low 1.02 | locus YIL073C, strain SPO22, active compounds read low 0.988 | locus YIL125W, strain kgd1, active compounds read low 0.998 | locus YIR030C, strain dcg1, active compounds read low 1.01 | locus YJL092W, strain hpr5, active compounds read low 0.99 | locus YJL095W, strain BCK1 (second series), active compounds read low 0.983 | locus YJL095W, strain BCK1, active compounds read low 1 and 1.04 | locus YJL115W, strain asf1, active compounds read low 0.979 | locus YJL129C, strain trk1, active compounds read low 0.972 | locus YJL134W, strain LCB3, active compounds read low 1.01 | locus YJL154C, strain vps35, active compounds read low 0.978 | locus YJL164C, strain tpk1, active compounds read low 1.02 | locus YJL166W, strain qcr8, active compounds read low 0.957 | locus YJL168C, strain set2, active compounds read low 0.988 | locus YJL187C, strain SWE1 (second series), active compounds read low 1.01 | locus YJL187C, strain SWE1, active compounds read low 0.987 | locus YJR043C, strain POL32, active compounds read low 1.04
